According to PubChem BioAssay AID1376 (SRMLSC, 2008):
In all, about 220,000 compounds went through this assay and about 530 (0.24%) were called active. This is one part of a sample in which actives are shown more often than they occur. Results with a measured potency or affinity are listed apart. Unmarked numbers belong to inactive results. No stated cut-off is given here; in the data, active means inhibition above about 13%; inconclusive means no clear call, values can overlap the other calls; inactive means below that.

What follows are compounds tested against Bifunctional protein GlmU (Mycobacterium tuberculosis (strain ATCC 25618 / H37Rv)) (UniProt P9WMN3) (assay: inhibition of mycobacterial GlmU enzyme – biochemical, glucosamine-1-phosphate acetyltransferase (AID 1376;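 further: 0% = complete reaction with vehicle and 100% = reaction without substrate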)). Details: M. tuberculosis GlmU acetyltransferase enzyme assay; hits give high values;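 tested at 30 µM in the primary screen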.
Sequence of Bifunctional protein GlmU (Mycobacterium tuberculosis (strain ATCC 25618 / H37Rv)) (P9WMN3 whole entry, looked up): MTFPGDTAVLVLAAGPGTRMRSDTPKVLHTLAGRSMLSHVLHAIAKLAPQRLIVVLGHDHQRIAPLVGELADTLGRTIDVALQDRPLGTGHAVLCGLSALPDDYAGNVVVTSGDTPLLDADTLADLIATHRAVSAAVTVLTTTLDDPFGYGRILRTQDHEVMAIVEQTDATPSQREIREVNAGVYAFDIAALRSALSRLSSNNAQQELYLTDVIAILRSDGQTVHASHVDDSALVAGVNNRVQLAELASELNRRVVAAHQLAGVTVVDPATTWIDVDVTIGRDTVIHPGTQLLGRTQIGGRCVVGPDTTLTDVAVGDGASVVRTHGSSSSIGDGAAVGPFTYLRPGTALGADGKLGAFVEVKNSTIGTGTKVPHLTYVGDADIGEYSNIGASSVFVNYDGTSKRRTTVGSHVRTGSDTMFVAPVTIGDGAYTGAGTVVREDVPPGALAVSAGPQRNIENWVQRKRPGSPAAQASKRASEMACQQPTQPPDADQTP

Question: With `COc1ccc2c(c1)c(C(=O)CN1CCC3(CC1)OCCO3)c(C)n2Cc1ccccc1` as the compound, how does the inhibition read?
Answer: -7.53%

Question: `CCN(CC)S(=O)(=O)c1cc(NS(=O)(=O)c2cc(Cl)ccc2Cl)ccc1C` was tested. Which inhibition did it give?
Answer: 3.03%

Question: With `S=c1nc(C2CCCCC2)[nH][nH]1` as the compound, how does the inhibition read?
Answer: 14% (active)

Question: Which inhibition does the source give for `CN(C)c1ncc(S(=O)(=O)c2ccc(Cl)cc2)c(-c2ccccc2)n1` here?
Answer: -0.58%

Question: How did the inhibition turn out when `Cc1cc(OCCCC(=O)NC2=NCCS2)ccc1Cl` was run?
Answer: -5.02%

Question: For `O=C1NC(Cc2c[nH]c3ccccc23)C(=O)N1Cc1ccc(CN2C(=O)NC(Cc3c[nH]c4ccccc34)C2=O)cc1` (configuration not stated), which inhibition is on record?
Answer: 3.5%

Question: `CC(C(=O)N=c1sc2ccccc2n1C)N1C(=O)C2CC=CCC2C1=O` (configuration not stated) was tested. Which inhibition did it give?
Answer: 13.6% (active)

Question: With `O=C(O)c1cccc(NC(CNS(=O)(=O)c2ccc(Cl)cc2)c2ccccc2)c1` (configuration not stated) as the compound, how does the inhibition read?
Answer: 3.6%

Question: `Cc1ccc(NC(=O)COC(=O)Cn2cnc3ccccc32)c([N+](=O)[O-])c1` was tested. Which inhibition did it give?
Answer: -0.59%

Question: Which inhibition does the source give for `CCOC(=O)CNC(=O)CSc1nc(N)cc(N)n1` here?
Answer: 1.79%

Question: How did the inhibition turn out when `CCCCOc1ccc(C2CCC(C(C)=O)C(C)C2)cc1` (configuration not stated) was run?
Answer: 13.4% (active)

Question: How did the inhibition turn out when `Cc1noc(C)c1C(=O)N1CCc2ccccc21` was run?
Answer: 12.9% (active)

Question: Which inhibition does the source give for `O=C1c2ccccc2S(=O)(=O)c2cc(C(=O)N3CCN(C(=O)c4ccccc4)CC3)ccc21` here?
Answer: -2.8%

Question: `COc1ccc(Nc2ccccc2C(=O)O)cc1` was tested. Which inhibition did it give?
Answer: -1.06%

Question: For `Cc1ccc(-n2nc3c(c2NC(=O)c2c(-c4ccccc4Cl)noc2C)CSC3)cc1`, which inhibition is on record?
Answer: 4.33%

Question: How did the inhibition turn out when `O=C(NCc1cccc(Cl)c1)c1ccc(S(=O)(=O)Nc2cccc(C(F)(F)F)c2)cc1` was run?
Answer: 6.21%

Question: Which inhibition does the source give for `CC1=C(C(=O)Nc2ccccn2)C(c2ccc(Br)cc2)NC(=S)N1` (configuration not stated) here?
Answer: 14.3% (active)

Question: How did the inhibition turn out when `Cc1ccc(SC(C)c2nc(-c3cccnc3)no2)cc1` (configuration not stated) was run?
Answer: -3.18%

Question: How did the inhibition turn out when `O=C(NCCO)C(c1ccccc1)c1ccccc1` was run?
Answer: -1.82%

Question: `Cc1c(Cl)cccc1NS(=O)(=O)c1ccc2c(c1)C1C=CCC1C(c1ccc(C(=O)O)cc1)N2` (configuration not stated) was tested. Which inhibition did it give?
Answer: 23.6% (active)

Question: Which inhibition does the source give for `CCCCCCn1c(CN2CCN(CCO)CC2)nc2c1c(=O)n(C)c(=O)n2C` here?
Answer: 2%

Question: Which inhibition does the source give for `CCCCCOc1ccc(C(=O)N(Cc2ccco2)C2CCS(=O)(=O)C2)cc1` (configuration not stated) here?
Answer: 2.23%

Question: With `COC(=O)CCCC1=CC2=C(c3ccccc3)C(=O)C(C)(OC(=O)C3CCCC3)C(=O)C2=CN1C1CC1` (configuration not stated) as the compound, how does the inhibition read?
Answer: 1.9%

Question: For `CCn1c(C)nc2cc(C(=O)N/N=C/c3cccc(O)c3O)ccc21`, which inhibition is on record?
Answer: -2.26%

Question: `O=C(NNS(=O)(=O)c1ccc(Cl)cc1)c1sccc1-n1cccc1` was tested. Which inhibition did it give?
Answer: -3.47%

Question: For `COc1cccc(C2Nc3c(F)cc(Br)cc3C3C=CCC32)c1OC` (configuration not stated), which inhibition is on record?
Answer: 0.44%

Question: For `Cc1cc2nccc(-c3ccccn3)n2n1`, which inhibition is on record?
Answer: -6.43%

Question: With `N#Cc1ccccc1OCC(=O)C1CC1` as the compound, how does the inhibition read?
Answer: 5.73%

Question: How did the inhibition turn out when `Cc1cc(C)cc(C(=O)N2CCN=C2c2ccccc2)c1` was run?
Answer: 13.7% (active)

Question: For `COc1ccc2nc3sc(C(=O)NCCCN4CCc5ccccc5C4)cc3cc2c1`, which inhibition is on record?
Answer: 5.05%

Question: `CCc1ccc(NS(=O)(=O)c2ccc3[nH]cc(C(=O)N(C)Cc4ccco4)c(=O)c3c2)cc1` was tested. Which inhibition did it give?
Answer: 1.75%

Question: How did the inhibition turn out when `Cc1ccc(C(=O)NCc2ccccn2)cc1Cl` was run?
Answer: -4.77%

Question: How did the inhibition turn out when `O=[N+]([O-])c1ccc(N2CCNCC2)cc1Sc1nc2ccccc2[nH]1` was run?
Answer: -3.78%

Question: How did the inhibition turn out when `COC(=O)c1cc(Cl)nc2ccccc12` was run?
Answer: 5.71%

Question: How did the inhibition turn out when `C=CCn1c(=O)c2ccccc2n2c(SCC(N)=O)nnc12` was run?
Answer: -2.87%

Question: With `CC1=C(C#N)c2nc(N)c(C#N)c(C)c2/C1=C\c1ccc(C)cc1` as the compound, how does the inhibition read?
Answer: 2.53%

Question: How did the inhibition turn out when `CC(C)(C)c1ccc(/C=N/Nc2cccc(C(=O)O)c2)cc1` was run?
Answer: -6.54%

Question: `COC(=O)c1cc(O)cc(OC)c1C(=O)c1c(O)cc(C)cc1O` was tested. Which inhibition did it give?
Answer: 0%

Question: `O=C(NCc1cccs1)c1cc2c(s1)CCCC2` was tested. Which inhibition did it give?
Answer: 0.13%

Question: Which inhibition does the source give for `CC1CC(=O)c2c(cc3c(-c4c(O)cc(O)c5c(O)c6c(cc45)OC(C)CC6=O)c(O)cc(O)c3c2O)O1` (configuration not stated) here?
Answer: 18.9%

Question: With `Cc1noc(C)c1COC(=O)CCOc1ccccc1` as the compound, how does the inhibition read?
Answer: 13.2% (active)

Question: With `Cc1ccc(N(CC(=O)N/N=C/c2cc(C)n(-c3ccccc3)c2C)S(C)(=O)=O)c(C)c1` as the compound, how does the inhibition read?
Answer: 1.57%

Question: `CC(c1ccccc1)N1CC(C(=O)N2CCN(c3ccccc3)CC2)CC1=O` (configuration not stated) was tested. Which inhibition did it give?
Answer: -1.56%

Question: For `C=CCn1c(-c2c(C)nc3cc(C)ccn23)n[nH]c1=S`, which inhibition is on record?
Answer: 0.98%

Question: For `O=C1CCCC2=C1C1c3ccccc3C(=O)N1c1ccc(C(=O)c3ccccc3)cc1N2` (configuration not stated), which inhibition is on record?
Answer: 0.1%

Question: Which inhibition does the source give for `CC(C)(C)P(=O)(N1CCOCC1)N1CCOCC1` here?
Answer: -0.04%

Question: How did the inhibition turn out when `Cc1cccc(-n2c(=O)[nH]c3c(C(N)=O)nc(C(C)C)nc32)c1` was run?
Answer: 0.14%

Question: Which inhibition does the source give for `Cc1oc2c(C)c(O)ccc2c(=O)c1-c1cnn(-c2ccccc2)c1` here?
Answer: -1.79%

Question: With `COC(=O)c1ccc(OCCOc2ccc(C(=O)OC)cc2)cc1` as the compound, how does the inhibition read?
Answer: -4.5%

Question: Which inhibition does the source give for `O=C(c1cccc(Cl)c1)N1CCN(Cc2c[nH]c3ccccc23)CC1` here?
Answer: 7.63%

Question: `CCCN1C(=O)c2cc(C(=O)Nc3ccc(OC)cc3OC)ccc2C1Nc1ccc(OC)cc1OC` (configuration not stated) was tested. Which inhibition did it give?
Answer: -6.94%

Question: How did the inhibition turn out when `Cc1ccc(/C=C2\SC(=S)N(Cc3ccccc3)C2=O)o1` was run?
Answer: -1.65%

Question: How did the inhibition turn out when `O=C(NCCn1cc(SCC(=O)N2CCOCC2)c2ccccc21)c1c(F)cccc1F` was run?
Answer: 7.41%

Question: Which inhibition does the source give for `CCOP(=O)(C1=C(O)C(=O)C(C(C)(C)C)=CC1=O)c1ccccc1` (configuration not stated) here?
Answer: 19.3% (active)

Question: `CCOc1ccc(C(=O)SC2=NCCS2)cc1` was tested. Which inhibition did it give?
Answer: 8.72%

Question: `Cc1ccc(C(=O)COC(=O)CNC(=O)C(c2ccccc2)c2ccccc2)cc1[N+](=O)[O-]` was tested. Which inhibition did it give?
Answer: 30.6% (active)

Question: How did the inhibition turn out when `Cc1onc(-c2ccccc2Cl)c1C(=O)N1CCN=C1SCc1cccnc1` was run?
Answer: 27.2% (active)
